High-throughput results deposited in PubChem by National Center for Advancing Translational Sciences (NCATS).
Compounds with a hit are over-represented: about 19% of the library has one in this group of screens.
Shiga toxin inh: blocks Shiga toxin action in Vero cells. Vero cells, Shiga toxin protein synthesis inhibition reporter. inhibition, % at 38.7 µM. actives 9.2% (n = 290,000); in the data active means inhibition mostly above about 28%, no sharp cut-off; inactive means mostly below about 43%; further: 0% is about no effect
Pf growth 48h: P. falciparum growth inhibition at 48 hours (one generation); P. falciparum luciferase growth in erythrocytes, 48 h; AID 504832; Potency, µM (highest dose often 28.7 µM), inactives show at the highest dose activity change, negative = inhibition, actives largely listed as inhibitors; actives 5.9% (n = 310,000); further: potency means the concentration at half of the fitted maximal effect; on the % scale 0 is the no-effect control and ±100 the full control effect
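Luciferase-expressing parasites in RBCs, 2% Hct / 0.1% parasitemia final; RPMI 1640 + 0.5% Albumax; 37 C, 5% CO2, one generation; luminescence read-out, lower signal = inhibition.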
CHX counter: affects cycloheximide protein synthesis inhibition readout, counter-screen | actives 12% (n = 300,000) | max response, % | cell reporter, cycloheximide protein synthesis inhibition counterscreen | AID 2314; in the data active means max response mostly above about 13%, no sharp cut-off; inactive means mostly below about 14%; further: read at 38.3 µM for the half of the compounds with a filed dose; 0% is about no effect
Pf growth 96h: inhibits malaria parasite growth, 96 h. P. falciparum luciferase reporter growth, 96 h. actives 6.9% (n = 320,000). Potency, µM (highest dose often 28.7 µM), for inactives: top-dose activity change, negative = inhibition, hits mostly inhibitors. AID 504834; further: potency means the concentration at half of the fitted maximal effect; on the % scale 0 is the no-effect control and ±100 the full control effect
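96 h incubation, 37 C, 5% CO2, of luciferase-reporter P. falciparum-infected RBCs (2% hematocrit, 0.05% parasitemia final) with test compounds; endpoint luminescence.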
Marburg entry inh: Marburg virus entry inhibition; Marburg virus pseudotyped entry inhibition, cell reporter; Potency, µM (highest dose often 37.8 µM), for the others: top-dose activity change, negative = inhibition, most hits filed as inhibitors; actives 1.8% (n = 300,000); AID 540276; calls by dose curve; tested in HEK293 cells; further: potency means the concentration at half of the fitted maximal effect; on the % scale 0 is the no-effect control and ±100 the full control effect
LASV entry inh: inhibitors of Lassa virus binding or cell entry; Lassa virus pseudotype entry inhibition, cell reporter; Potency, µM (titrated, usually from 37.9 µM), inactives show top-dose activity change, negative = inhibition, most hits filed as inhibitors; actives 1.2% (n = 300,000); AID 540256; calls by dose curve; tested in HEK293 cells; further: potency means the concentration at half of the fitted maximal effect; on the % scale 0 is the no-effect control and ±100 the full control effect; nearly all actives have a fitted effect of over 50% in size
The depositor's hits bear a star; i = inactive; ? = inconclusive; nt = no result given; + = active, no number; [ ] = dose if it differs, or a comment. Unless noted, the call rests on the fitted dose curve; in most records, active means well fitted inhibition curve with a large enough effect; inconclusive means small, poorly fitted or top-dose-only effect, or another doubt; inactive means no such curve, though single readings can be large or run the other way.

SMILES | Shiga toxin inh | Pf growth 48h | CHX counter | Pf growth 96h | Marburg entry inh | LASV entry inh
CCOc1cc(/C=C(\CC(=O)O)c2nc3ccccc3s2)ccc1OC | 28.8 | ? | 8.8 | 7.9% | 7.1%[46.1 µM] | 0.9%
CCOC(=O)c1c(C)[nH]c(C(=O)CN2CCN(CC)CC2)c1C | -2.0 | 0.7% | -3.8 | 57.5% | nt | nt
Cc1ccc(NC(=O)CN(C)CC(=O)Nc2ccccc2-c2ccccc2)cc1 | -9.1 | ? | -1.0 | 13.1µM* | ? | ?
COc1ccc(CCNC(=O)CSc2nnnn2C)cc1OC | -3.2 | 3.4% | 1.5 | 71.8% | nt | nt
Cc1nc2nc(-c3ccccc3)cn2nc1C | 85.1* | 133.8% | 28.3* | 1.1% | ? | 11.6µM*
O=C(NNC(=S)Nc1ccc(Br)cc1)c1cccnc1 | 37.3 | 43.0% | 18.1* | 43.2% | 11.2%[46.1 µM] | -4.2%[46.1 µM]
O=C(CC(=O)Nc1ccccc1F)Nc1ccccc1F | 7.2 | -11.1%[0.00184 µM] | 6.8 | ? | 7.3%[46.1 µM] | 18.5%[46.1 µM]
COc1ccc2nc(N3CCN(C(=O)C4CC4)CC3)sc2c1 | nt | nt | nt | nt | nt | -20.7%[46.1 µM]
CC(=O)Nc1ccccc1NC(=O)C/C(C)=N/NC(=O)C1CCCCC1 | 1.7 | 52.0% | 14.6 | 45.4% | 0.5%[46.1 µM] | 4.4%
O=C(O)c1ccc(N/N=C/c2ccc(-c3ccccc3)cc2)cc1 | 100.5 | 285.5% | 26.5* | 397.7% | ? | ?
COC(=O)C1=CN(C(C)C)C=C(C(=O)OC)C1c1cc(Br)c(OC)c(OC)c1 | 29.6 | 4.65µM* | 8.4 | 7.38µM* | ? | 4.11µM*
NC(=O)COc1cccc2cccnc12 | -18.5 | nt | 1.5 | 17.2% | 5.1% | ?
COc1cc(/C=N/N2C(C)CCCC2C)cc(OC)c1O (centres undefined) | -1.7 | -19.3% | -0.9 | -1.3% | nt | nt
O=C(O)c1ccc(NS(=O)(=O)/C=C/c2ccccc2)cc1 | 11.8 | ? | 1.0 | nt | -12.9%[46.1 µM] | 7.5%
Cc1cc(C)nc(SCC(=O)OC(C)C(=O)Nc2ccccc2)n1 (centres undefined) | -9.3 | ? | -2.1 | ? | 15.0% | -0.6%
O=C(COn1nnc2ccccc21)N1CCN(Cc2ccccc2)CC1 | 96.1* | 185.8% | 50.0* | 36.4% | ? | 16.0%[46.1 µM]
Cc1ccc(-c2cc3c(N=O)c4ccccc4c-3n[nH]2)cc1 | 1.3 | 138.3% | -1.1 | i | 12.5%[46.1 µM] | 20.4%
Cn1nc(C(=O)Nc2cccc(S(=O)(=O)N3CCCC3)c2)c2ccccc2c1=O | nt | 8.28µM* | nt | 9.28µM* | nt | nt
CCN1C(=O)[C@H]2[C@@H](c3ccc(-c4ccc(Cl)c(Cl)c4)cc3)N[C@@](CC(C)C)(C(=O)OC)[C@H]2C1=O | nt | 11.7µM* | nt | 4.65µM* | nt | nt
Cc1ccc(NC(=O)CSc2nnc(Cc3cccn3C)n2-c2ccc(F)cc2)c(C)c1 | 22.5 | nt | -6.0 | 9.28µM* | nt | nt
COCCn1c(NC(=S)NC(=O)C23CC4CC(CC(C4)C2)C3)cc(=O)[nH]c1=O | -6.0 | ? | -2.7 | 14.7µM* | nt | nt
CCn1c(SCc2ccccc2)nnc1-c1ccc(S(=O)(=O)N2CCCCC2)cc1 | -25.1 | 10.4µM* | 7.7 | 0.0% | -8.9% | -0.6%
Cc1ccc2c(c1)sc1nc(-c3cc4ccccc4oc3=O)cn12 | nt | nt | nt | nt | nt | 15.8%[46.1 µM]
C=CCOc1nc2sc(C)c(C)c2c(=O)n1-c1ccccc1 | -1.2 | -1.6% | -3.4 | 8.28µM* | nt | nt
N/C(=N\OC(=O)CCCc1ccccc1)c1ccc([N+](=O)[O-])cc1 | 9.7 | 31.9% | -1.4 | -8.8% | 32.8% | 3.5%
SMILES | Shiga toxin inh | Pf growth 48h | CHX counter | Pf growth 96h | Marburg entry inh | LASV entry inh
CC(C)CN(C(=O)COC(=O)/C=C/c1cccs1)c1c(N)n(Cc2ccccc2)c(=O)[nH]c1=O | nt | ? | nt | ? | -15.5% | -7.5%
Cc1cc(/C(N)=N/OC(=O)c2ccccc2Cl)no1 | 37.9* | 199.5% | 21.1* | i | ? | ?
CCOC(=O)c1nc2ccccc2c(=O)n1-c1ccc(C)cc1C | 1.1 | ? | 3.7 | ? | -4.8% | 14.1%
Cc1ccc(C(=O)NCCCNC(=O)c2ccc(C)nc2)cc1 | 4.3 | -1.0% | -5.5 | 97.6% | 8.1%[46.1 µM] | 4.0%
Cc1cccc2sc(N(CCCN(C)C)C(=O)c3nc4ccccc4s3)nc12 | 6.2 | 0.6% | -1.7 | 1.2% | ? | -9.5%
Cc1cc(/C=C2/NC(=O)N(c3ccccc3)C2=O)c(C)n1-c1cccnc1 | 90.6* | 9.4% | 59.3* | ? | ? | -7.4%
O=C(Oc1ccccc1Cl)c1ccccc1 | nt | nt | nt | nt | 2.7% | 0.3%
COCC(C)n1c(C)cc(C(=O)COC(=O)c2oc3ccccc3c2C)c1C (centres undefined) | 44.6 | -3.4% | 14.3 | nt | ? | ?
Cc1ccc2cc(CCNC(=O)c3ccc(S(=O)(=O)N4CCOCC4)cc3)c(=O)[nH]c2c1 | 1.0 | ? | -4.7 | 13.1µM* | 13.0% | -20.4%
Cc1onc(-c2ccccc2Cl)c1C(=O)OCn1nnc2ccccc2c1=O | -9.4 | -29.5% | 1.0 | -1.5% | -30.0% | 1.2%
CCOC(=O)c1csc(NC(=O)CSc2nnnn2CC)n1 | 3.8 | -16.8% | -3.2 | ? | -0.6%[46.1 µM] | 9.8%
COc1cccc(C2c3c(-c4cc(Cl)c(C)cc4O)n[nH]c3C(=O)N2Cc2cccnc2)c1 (centres undefined) | -18.6 | nt | -2.4 | 6.57µM* | -28.6% | ?
CCOC(=O)/C(=N/Nc1ccc(OC)cc1)N1CCCc2ccccc21 | 41.3* | ? | 21.1 | ? | ? | -15.1%
COc1cc(Nc2ccc(C(=O)O)cc2[N+](=O)[O-])cc(OC)c1 | 1.5 | ? | -3.9 | 100.3% | -26.8% | 1.3%
COc1ccc(C=O)cc1Cn1cnc2c(cnn2C)c1=O | -9.8 | -0.1% | 4.9 | 40.5% | nt | nt
CCOc1ccccc1NC(=O)CCC(=O)Nc1nnc(C2CCCCC2)s1 | 10.7 | -12.7% | 3.7 | ? | 20.9%[46.1 µM] | 19.7%[46.1 µM]
C#CCOCCOCCOCCNc1nc(N2CCN(C(=O)CCCCCCCCCCNC(=O)[C@H](CCCCN)n3cc(CCCC(=O)O)nn3)CC2)nc(N2CCN(C(=O)CCCCCCCCCCNC(=O)[C@H](CCCN=C(N)N)n3cc(C[C@@H](C)CC)nn3)CC2)n1 | nt | 10.4µM* | nt | 13.1µM* | nt | nt
Cc1ccc(NC(=O)c2oc3ccc(S(=O)(=O)N(C)C4CCCCC4)cc3c2C)cc1Cl | nt | nt | nt | nt | nt | 3.5%[46.1 µM]
COc1ccccc1NC(=O)C(C)OC(=O)C1CCC(C(C)(C)C)CC1 (centres undefined) | nt | 2.94µM* | nt | 14.7µM* | ? | ?
CC(NC(=O)c1ccc(C(C)(C)C)cc1)C(c1cccs1)N1CCOCC1 (centres undefined) | -8.8 | 13.1µM* | -1.7 | 11.7µM* | nt | nt
Cc1c(NC(=O)c2ccccc2)cccc1[N+](=O)[O-] | + | 20.4% | 17.5* | 44.3% | 16.3% | -15.9%
O=C(Nc1nccs1)c1ccc(COc2ccccc2Br)o1 | 53.0* | ? | 41.2* | nt | ? | -22.1%
N#Cc1ccc(NC2c3ccccc3CC2O)cc1 (centres undefined) | nt | nt | nt | nt | ? | 8.1%[46.1 µM]
Cc1ccc(NC(=O)Cn2cnc3sc(C)c(S(=O)(=O)N4CCN(c5ncccn5)CC4)c3c2=O)cc1F | nt | nt | nt | nt | 30.2%[46.1 µM] | -6.1%[46.1 µM]
COCc1cccc(NC(=O)Cc2cccc3ccccc23)c1 | 0.7 | 24.2% | -0.7 | -3.0% | -19.2%[46.1 µM] | 4.2%
